# Test results: the supplement of paper PMC8728848
# Shown is part of a subset that was picked to be rich in the strongest signals.
# Test system: Fuc(a1-2)Gal(b1-3)GlcNAc(b1-3)GalNAc
# Assay: glycan array binding signal (z-score within array); higher = stronger binding
# Details: glycan notation: IUPAC condensed, linker removed
# In short: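 Glycan array data were curated from 3228 arrays in the Consortium for Functional Glycomics database and kept only where the protein sequence was available. Glycan names were converted to IUPAC-condensed notation, and columns mapping to the same glycan were averaged. The binding signal is a within-array Z-score, averaged across arrays of the same protein sequence at different concentrations or buffers and across linkers. Negative Z-scores can be read as non-binding.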
row,Substance,glycan array binding signal (z-score)
1,"BambL (Burhholderia ambifaria), Q0B4G1",-0.211
2,AgI/II Vhelical-GFP (Streptococcus mutans),-0.178
3,Epa22,-0.565
